# Assay results as given in PubChem BioAssay.
# Where “and” joins values, the source holds several entries; their conditions need not be identical. Identical values can stand only once. For some assays here: Measured potencies and affinities stand elsewhere. Calls of active or inactive are those of the source. Unless noted, how the calls were made is not given here.
# Assays:
# [1] = blockers of polyQ-driven CASP3 activation – cell-based (AID 1583); details: polyglutamine-induced caspase-3 activation, cell assay; stronger effect = higher value;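 tested at 10 µM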
# [2] = yeast 75Q aggregation reduction – 75Q-TubU reporter (AID 1593); details: Yeast 75Q polyglutamine aggregation reporter
# [3] = restoration of touch response, mutant HTT neurons – whole organism, C. elegans mechanosensory neurons, N-terminal huntingtin (AID 1599); details: C. elegans polyQ-huntingtin mechanosensory neurons, stronger effect = higher value
# [4] = blockers of cytochrome c efflux from mitochondria – biochemical, purified mitochondria (AID 1603); details: stronger effect = lower value;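 further: mouse liver mitochondria challenged with calcium chloride; signal normalized to the plate average as 100%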
# [5] = polyglutamine aggregate formation blockers (AID 1604); details: polyglutamine-induced protein aggregation inhibition assay; stronger effect = higher value; tested at 2.5 µM
# [6] = glutamate transport activators, MN-1 cells, MN-1 cell line (AID 1612); details: MN-1 motor neuron cells, stronger effect = higher value;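 further: tested at 1 µM final; 0% = mean of DMSO vehicle wells on each plate; positive means more glutamate uptake than control and negative means less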
# [7] = GFP-Q80 aggregate reduction, neuronal-like cells, cell-based, NGF-treated PC12, GFPQ80 (AID 1614); details: PC12 NGF-treated GFP-polyQ80 inclusion reduction;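 further: lower means fewer inclusions and 0 means no inclusions at all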
# [8] = 75Q-TubH aggregate inhibition, S. cerevisiae, yeast (AID 1616); details: S. cerevisiae 75Q-TubH polyglutamine aggregation suppression; stronger effect = higher value
# [9] = P. berghei load reduction in hepatocytes – cell-based, HepG2, luciferase luminescence, HepG2 viability, primary screen (AID 624349; in the data active means parasite load remaining mostly below about 12%, no sharp cut-off; inactive means mostly above about 10%;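 further: 100% = mean of DMSO negative control wells on the same plate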); details: P. berghei liver stage in HepG2, luciferase luminescence, concentration not given here; parasite load remaining: stronger effect = lower value; viability: measured here: HepG2 viability without parasites
# [10] = target: 6-phosphogluconate dehydrogenase, decarboxylating (Homo sapiens) (UniProt P52209); test: inhibition of human phosphogluconate dehydrogenase – biochemical, recombinant enzyme, NADPH absorbance, primary screen (AID 1159550;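 active means at least 20% inhibition of 6-phosphogluconate dehydrogenase activity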); details: recombinant 6PGD, NADPH absorbance 341 nm; at 10 µM; stronger effect = higher value
# [11] = EMT-state selective cytotoxicity in co-culture – imaging, PC-3E GFP, TEM4-18 mCherry, primary screen (AID 1345086;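 active means compounds killing one labelled cell type while sparing the other, by normalised counts and ratio limits, not self-fluorescent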;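 on all read-outs here: cells exposed to compound for 72 h before imaging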;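 on red/green cell ratio (normalised): normalised mesenchymal count divided by normalised epithelial count so high means epithelial killing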); details: PC-3E GFP / TEM4-18 mCherry co-culture, imaging cell counts, at 1 µM; for red/green cell ratio (normalised): actives lie on both sides, counts scaled to control wells, 1 = unselective
# [12] = tested on: Aerobactin synthetase IucA (Klebsiella pneumoniae); test: inhibition of K. pneumoniae IucA enzyme – biochemical, Tocris library, absorbance (AID 1345561); details: purified IucA enzyme assay, absorbance (OD) read-out; stronger effect = lower value;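 tested at 8 µM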;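 further: 100% = enzyme without compound and 0% = no enzyme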
# [13] = viability loss with induced miR-34 in A549 – imaging, A549 dox-inducible miR-34, nuclei and caspase counts, primary screen (AID 1347080;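 active means compounds whose cell count with miR-34 switched on is under 0.7 times the count with it off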); details: A549 miR-34 inducible, Hoechst nuclei count, 48 h
# [14] = chitosan synthesis blockers in C. neoformans – flow cytometry, Cibacron Brilliant Red staining (AID 1347148); details: Cryptococcus neoformans chitosan, stronger effect = lower value; at 10 µM unless noted;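 further: compound exposure lasted three days at 37 degrees C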
# [15] = target: NAD(+) hydrolase SARM1 (Homo sapiens) (UniProt Q6SZW1); test: blocking NAD cleavage by SARM1 SAM-TIR – cell lysate, NAD-Glo luminescence (AID 1508614;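 active means compound whose remaining NAD level is above about 45 nM, limit read from the data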); details: SAM-TIR HEK293T lysate NADase, at 1 µM, stronger effect = higher value
# [16] = target: Mitogen-activated protein kinase 7 (Homo sapiens) (UniProt Q13164); test: Gal4-ERK5 driven luciferase induction – cell-based, HTS, primary screen (AID 1508626;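 active means luciferase signal above three times the same-plate solvent-only control wells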;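 further: luciferase driven by Gal4-ERK5 fusion binding five Gal4 sites before minimal TATA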); details: HeLa Gal4-ERK5 transactivation, 18 h, at 5 µM, stronger effect = higher value
# [17] = galactose survival enhancers in mitochondrial complex I cybrids – cell-based, galactose medium, ATP luminescence, primary screen (AID 1645843;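 active means z-score of at least 1.8 in each of two replicates, scored against plate mean and spread of sample wells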;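 further: positive z means more ATP and so rescue of galactose-driven cybrid death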); details: complex I mutant cybrid cells, 72 h, stronger effect = higher value
# [18] = compounds altering circadian rhythm period length – cell-based, LOPAC library, luminescence reporter (AID 2774); details: circadian reporter cells, at 7 µM, actives lie on both sides;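 further: values are relative to mean of DMSO wells on each plate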
# [19] = tested on: Hepatitis C virus NS3 helicase; test: blockers of NS3h binding to ssDNA – biochemical, fluorescence polarization, LOPAC1280 library, primary screen (AID 687035; in the data active means inhibition above about 37%); details: Purified HCV NS3 helicase, Cy5-dT15 ssDNA binding fluorescence polarization; stronger effect = higher value; concentration not given here
# [20] = compounds altering Cy5-DNA-NS3h complex signal – biochemical, LOPAC1280, artefact control for HCV NS3 helicase inhibitor project (AID 687037); details: Cy5-DNA-NS3h complex fluorescence interference counterscreen
# [21] = blockers of cellular phospholipid synthesis – cell-based, LOPAC library, screen 4, primary screen (AID 1347384); details: animal cells, phospholipid biosynthesis inhibition screen; at 10 µM
# [22] = signal quenchers or enhancers, Cy5 substrate/SSB – biochemical, NIH Clinical Collection, E. coli SSB, artefact control for HCV NS3 helicase inhibitor project (AID 743268); details: Cy5-oligo bound E. coli SSB, fluorescence interference
# [23] = tested on: Hepatitis C virus NS3 helicase; test: blockers of NS3h binding to DNA – biochemical, fluorescence polarization, NIH Clinical Collection, primary screen (AID 743270); details: NS3 helicase binding to Cy5-dT15 DNA, stronger effect = higher value, concentration not given here
# [24] = target: Single-stranded DNA-binding protein (Escherichia coli (strain K12)) (UniProt P0AGE0); test: SSB-ssDNA binding inhibitors – biochemical, fluorescence polarization, NIH Clinical Collection, counter-screen for HCV NS3 helicase inhibitor project (AID 743271; in the data active means inhibition above about 28%); details: E. coli SSB-DNA binding, stronger effect = higher value, concentration not given here
# [25] = compounds distorting NS3 helicase fluorescence signal – biochemical, NIH Clinical Collection, artefact control for HCV NS3 helicase inhibitor project (AID 743272); details: fluorescence interference counterscreen, HCV NS3 helicase assay; stronger effect = lower value;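 further: HCV NS3 helicase with a Cy5 labelled single stranded DNA probe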
# [26] = compounds altering HSF1 focus formation in cells – imaging, Selleck Cancer Library (AID 1347162; in the data active means plate-normalised HSF1 focus index below about 0.46); details: human cells, HSF1 nuclear foci imaging, at 10 µM; SSMD: measured here: HSF1 foci SSMD mean; cell count: measured here: cell number; plate-normalised HSF1 focus index: stronger effect = lower value
# [27] = measured here: epithelial PC-3E GFP cell survival
# [28] = measured here: mesenchymal TEM4-18 mCherry cell survival
# [29] = stronger effect = lower value, cell number ratio, induced over uninduced
# [30] = measured here: relative caspase fold change +Dox/-Dox
# [31] = measured here: total cells with miR-34 induction, stronger effect = lower value
# [32] = measured here: total cells without miR-34 induction
# 6-phosphogluconate dehydrogenase, decarboxylating (Homo sapiens), sequence (P52209 whole entry, looked up): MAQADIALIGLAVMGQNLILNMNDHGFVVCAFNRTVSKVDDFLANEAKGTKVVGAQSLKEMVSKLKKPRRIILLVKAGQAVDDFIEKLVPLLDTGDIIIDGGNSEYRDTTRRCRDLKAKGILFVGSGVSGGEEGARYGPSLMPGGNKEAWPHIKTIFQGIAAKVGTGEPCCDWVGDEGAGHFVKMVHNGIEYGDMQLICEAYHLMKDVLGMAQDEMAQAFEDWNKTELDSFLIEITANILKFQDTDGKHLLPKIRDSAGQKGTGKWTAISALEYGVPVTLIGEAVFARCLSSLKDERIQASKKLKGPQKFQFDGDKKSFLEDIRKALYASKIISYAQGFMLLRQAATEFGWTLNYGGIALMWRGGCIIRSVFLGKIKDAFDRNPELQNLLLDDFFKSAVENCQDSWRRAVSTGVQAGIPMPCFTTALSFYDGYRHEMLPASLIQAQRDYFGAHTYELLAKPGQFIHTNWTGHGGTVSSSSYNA
# Mitogen-activated protein kinase 7 (Homo sapiens), sequence (Q13164 whole entry, looked up, the tested form may be a part): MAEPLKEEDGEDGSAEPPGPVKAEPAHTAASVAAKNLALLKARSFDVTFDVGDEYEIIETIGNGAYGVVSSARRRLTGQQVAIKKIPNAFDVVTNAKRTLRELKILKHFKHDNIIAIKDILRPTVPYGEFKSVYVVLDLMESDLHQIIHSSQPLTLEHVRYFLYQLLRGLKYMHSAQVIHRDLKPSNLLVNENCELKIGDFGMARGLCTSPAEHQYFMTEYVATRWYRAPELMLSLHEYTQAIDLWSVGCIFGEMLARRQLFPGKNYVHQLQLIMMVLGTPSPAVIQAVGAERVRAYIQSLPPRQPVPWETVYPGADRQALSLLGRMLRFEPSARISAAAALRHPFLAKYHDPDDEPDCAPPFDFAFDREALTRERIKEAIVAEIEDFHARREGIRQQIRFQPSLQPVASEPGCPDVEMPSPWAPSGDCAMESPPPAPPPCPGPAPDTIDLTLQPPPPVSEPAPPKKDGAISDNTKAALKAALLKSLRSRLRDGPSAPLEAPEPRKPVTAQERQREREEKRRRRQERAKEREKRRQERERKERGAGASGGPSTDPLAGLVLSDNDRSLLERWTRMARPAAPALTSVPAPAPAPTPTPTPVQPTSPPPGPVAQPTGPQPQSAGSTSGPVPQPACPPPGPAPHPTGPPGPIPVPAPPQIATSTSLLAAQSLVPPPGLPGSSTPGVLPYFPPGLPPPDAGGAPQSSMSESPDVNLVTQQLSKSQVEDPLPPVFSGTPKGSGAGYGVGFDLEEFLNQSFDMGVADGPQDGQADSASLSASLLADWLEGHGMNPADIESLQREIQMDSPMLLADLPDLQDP
# NAD(+) hydrolase SARM1 (Homo sapiens), sequence (Q6SZW1 whole entry, looked up, the tested form may be a part): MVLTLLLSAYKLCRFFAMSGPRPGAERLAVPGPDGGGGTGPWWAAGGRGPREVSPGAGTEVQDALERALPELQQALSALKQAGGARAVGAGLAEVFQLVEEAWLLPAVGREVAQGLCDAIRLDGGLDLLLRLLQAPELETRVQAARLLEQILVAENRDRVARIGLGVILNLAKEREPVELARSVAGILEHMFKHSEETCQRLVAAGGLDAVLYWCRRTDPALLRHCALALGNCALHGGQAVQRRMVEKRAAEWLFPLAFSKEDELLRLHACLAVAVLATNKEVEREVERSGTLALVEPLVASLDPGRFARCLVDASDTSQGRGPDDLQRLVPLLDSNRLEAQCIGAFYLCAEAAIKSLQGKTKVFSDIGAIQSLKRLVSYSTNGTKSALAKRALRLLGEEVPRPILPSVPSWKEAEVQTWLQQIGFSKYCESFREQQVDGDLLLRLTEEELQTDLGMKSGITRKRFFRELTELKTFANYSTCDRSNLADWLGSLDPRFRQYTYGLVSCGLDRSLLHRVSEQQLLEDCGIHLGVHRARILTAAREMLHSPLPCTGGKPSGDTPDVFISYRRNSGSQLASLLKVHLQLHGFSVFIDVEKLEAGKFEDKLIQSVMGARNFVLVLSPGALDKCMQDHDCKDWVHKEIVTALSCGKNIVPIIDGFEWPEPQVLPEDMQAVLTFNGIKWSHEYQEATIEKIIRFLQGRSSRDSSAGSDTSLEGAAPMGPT
compound,measurement,setting,value
C=NC(C(=O)NC1C(=O)N2C1SC(C)(C)C2C(=O)O)c1ccccc1 (centres undefined),inhibition,[1],15.2%
same,score,[2],0.85
same,rescue above control,[3],-2.5
same,cytochrome c release ratio,[4],0.48
same,inhibition of aggregation,[5],82%
same,glutamate uptake change,[6],4.77%
same,inclusion score,[7],2
same,aggregation suppression score,[8],0.649
same,parasite load remaining,[9],130% (inactive)
same,viability,[9],74.4%
same,inhibition,[10],-2.44% (inactive)
same,red/green cell ratio (normalised),[11],1.12 (inactive)
same,normalised cell number,[11]; [27],0.88
same,normalised cell number,[11]; [28],0.99
CCCC(=O)Nc1ncnc2c1ncn2[C@@H]1O[C@@H]2COP(=O)(O)O[C@H]2[C@H]1OC(=O)CCC,inhibition,[10],10.5% (inactive)
same,remaining activity,[12],106% (inactive)
same,fold change,[13]; [29],1.04 (inactive) and 0.902 (inactive)
same,fold change,[13]; [30],0.758 and 0.739
same,cell count,[13]; [31],5610 and 9020
same,cell count,[13]; [32],5380 and 10000
same,fold fluorescence,[14],10.2 [at 101.8 µM] (inactive)
same,remaining NAD,[15],10 nM (inactive)
same,luciferase signal,[16],68 AU (inactive)
same,z-score,[17],0.335 (inactive)
CCOC(=O)[C@H](CCc1ccccc1)N[C@H](C)C(=O)N1C2CCCCC2C[C@H]1C(=O)O (some centres undefined),parasite load remaining,[9],125% (inactive)
same,viability,[9],94.3%
same,inhibition,[10],7.88% (inactive)
same,red/green cell ratio (normalised),[11],0.91 (inactive)
same,normalised cell number,[11]; [27],1.03
same,normalised cell number,[11]; [28],0.93
NC1=NCCN1CC(=O)O,inhibition,[1],26.8%
same,score,[2],1.43
same,rescue above control,[3],1.68
same,cytochrome c release ratio,[4],1.01
same,inhibition of aggregation,[5],80.3%
same,glutamate uptake change,[6],12.9%
same,inclusion score,[7],2
same,aggregation suppression score,[8],0.99
same,parasite load remaining,[9],89.9% (inactive)
same,viability,[9],69.9%
same,inhibition,[10],-2.27% (inactive)
same,red/green cell ratio (normalised),[11],0.92 (inactive)
same,normalised cell number,[11]; [27],1.1
same,normalised cell number,[11]; [28],1.01
same,luciferase signal,[16],48 AU (inactive)
CC(C)=CCc1c(O)cc2oc(C)cc(=O)c2c1O,inhibition,[10],8.51% (inactive)
same,red/green cell ratio (normalised),[11],0.93 (inactive)
same,normalised cell number,[11]; [27],1.18
same,normalised cell number,[11]; [28],1.1
same,luciferase signal,[16],52 AU (inactive)
O=c1c(-c2ccccc2)coc2cc(O)cc(O)c12,inhibition,[10],-1.41% (inactive)
same,red/green cell ratio (normalised),[11],0.93 (inactive)
same,normalised cell number,[11]; [27],1.2
same,normalised cell number,[11]; [28],1.12
same,luciferase signal,[16],40 AU (inactive)
NC1(C(=O)O)CCCC1,inhibition,[1],20.1%
same,score,[2],1.21
same,rescue above control,[3],-10.9
same,cytochrome c release ratio,[4],4.67
same,inhibition of aggregation,[5],81.6%
same,glutamate uptake change,[6],2.91%
same,inclusion score,[7],2
same,aggregation suppression score,[8],1.57
same,parasite load remaining,[9],96.4% (inactive)
same,viability,[9],69.9%
same,inhibition,[10],-12.6% (inactive)
same,red/green cell ratio (normalised),[11],0.86 (inactive)
same,normalised cell number,[11]; [27],1.24
same,normalised cell number,[11]; [28],1.06
same,luciferase signal,[16],76 AU (inactive)
O=C(O)c1cc(=O)c2cccc(O)c2[nH]1,inhibition,[1],-21.7%
same,score,[2],0.98
same,rescue above control,[3],-4.01
same,cytochrome c release ratio,[4],1.01
same,inhibition of aggregation,[5],57.7%
same,glutamate uptake change,[6],9.13%
same,inclusion score,[7],1
same,aggregation suppression score,[8],1.12
same,parasite load remaining,[9],174% (inactive)
same,viability,[9],71.4%
same,inhibition,[10],4.89% (inactive)
same,red/green cell ratio (normalised),[11],1.29 (inactive)
same,normalised cell number,[11]; [27],0.88
same,normalised cell number,[11]; [28],1.13
same,luciferase signal,[16],100 AU (inactive)
O=C(O)c1cc2ccccc2[nH]1,parasite load remaining,[9],53.6% (inactive)
same,viability,[9],75.3%
same,inhibition,[10],0.53% (inactive)
same,red/green cell ratio (normalised),[11],1.04 (inactive)
same,normalised cell number,[11]; [27],0.91
same,normalised cell number,[11]; [28],0.95
same,luciferase signal,[16],36 AU (inactive)
O=C(O)c1cc([N+](=O)[O-])ccc1NCCCc1ccccc1,inhibition,[1],58.5%
same,score,[2],0.73
same,rescue above control,[3],1.37
same,cytochrome c release ratio,[4],0.78
same,inhibition of aggregation,[5],4.16%
same,glutamate uptake change,[6],5.28%
same,inclusion score,[7],2
same,aggregation suppression score,[8],0.265
same,period change,[18],0.025 h (inactive)
same,inhibition,[19],-4% (inactive)
same,fluorescence ratio (interference),[20],1 (inactive)
same,inhibition,[10],11.2% (inactive)
same,remaining activity,[12],93.2% (inactive)
same,fold change,[13]; [29],1.03 (inactive) and 0.858 (inactive) and 0.935 (inactive)
same,fold change,[13]; [30],1.22 and 0.934 and 0.883
same,cell count,[13]; [31],10800 and 5570 and 8160
same,cell count,[13]; [32],10500 and 6480 and 8730
same,fold fluorescence,[14],4.56 [at 166.5 µM] (inactive)
same,outcome,[21],inactive
same,z-score,[17],0.305 (inactive) and -0.425 (inactive)
CC(=O)[C@H]1CC[C@H]2[C@@H]3CCC4=CC(=O)CC[C@]4(C)[C@H]3CC[C@]12C,fluorescence ratio,[22],0.96 (inactive)
same,inhibition,[23],-6.73% (inactive)
same,inhibition,[24],1.44% (inactive)
same,fluorescence ratio,[25],0.92 (inactive)
COC1=C(OC)C(=O)C(C/C=C(\C)CC/C=C(\C)CC/C=C(\C)CC/C=C(\C)CC/C=C(\C)CC/C=C(\C)CC/C=C(\C)CC/C=C(\C)CC/C=C(\C)CCC=C(C)C)=C(C)C1=O,SSMD,[26],2.18
same,cell count,[26],7460
same,plate-normalised HSF1 focus index,[26],1.08 (inactive)
CC(=O)N[C@@H](Cc1ccccc1)C(=O)O,inhibition,[10],-1.76% (inactive)
same,fold change,[13]; [29],0.922 (inactive)
same,fold change,[13]; [30],1.14
same,cell count,[13]; [31],8280
same,cell count,[13]; [32],8980
CN(C)c1nc(N)c(C(=O)N=C(N)N)nc1Cl,period change,[18],-0.18 h (inactive)
same,inhibition,[19],-2% (inactive)
same,fluorescence ratio (interference),[20],1 (inactive)
same,inhibition,[10],11.7% (inactive)
same,fold change,[13]; [29],1.07 (inactive)
same,fold change,[13]; [30],1.7
same,cell count,[13]; [31],10400
same,cell count,[13]; [32],9710
same,outcome,[21],inactive
same,z-score,[17],0.335 (inactive)
